Laboratory results reported in PubChem BioAssay (Tox21).
“And” between values parts separate entries of the source, which are not always exact repeats. Equal entries are not always repeated. Records with an inconclusive call do not appear. A call without a number means that no potency is given here. Some compounds were tested as several samples or in several runs, with calls that do not always agree. The source made the active and inactive calls. Unless noted, calls come from the whole dose curve; as a rule, active = well fitted cell-killing curve with a large enough effect in the repeat runs; inconclusive = weak or mixed curves, or effect the other way; inactive = flat fitted curve, though single readings scatter.

Tested on: not listed separately
Assay: qHTS assay to identify small molecule antagonists of the sonic hedgehog signaling (Shh) pathway (AID 1259369; calls by dose curve; note: nearly all actives have a fitted effect of over 45% in size)
Settings: NIH/3T3 Gli1-Luc reporter, Shh antagonist, luminescence 24 h; series mostly up to 92.4 µM
Method in brief: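 Stable Gli1-Luc reporter NIH/3T3 clone; quantitative HTS in stimulated mode with conditioned medium. Luminescence measured after 24hr compound treatment at 37 C.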
Potency is the fitted concentration of half-maximal effect.

Structure (SMILES) | Potency
CC[n+]1c(-c2ccccc2)c2cc(N)ccc2c2ccc(N)cc21 | 17.1 µM (active)
CCOP(=O)(O)OCC (tested in a mixture with another compound) | 0.0482 µM (active)
O=C(O)c1nn(Cc2ccc(Cl)cc2Cl)c2ccccc12 | inactive
CC(C)(c1ccc(OCC2CO2)cc1)c1ccc(OCC2CO2)cc1 (stereo not given) | 15.6 µM (active)
C[C@]12CCC(=O)C=C1CC[C@@H]1[C@@H]2CC[C@@]2(C)[C@H]1CC[C@]2(C)O | 6.16 µM (active)
O=C1C(Cl)=C(Cl)C(=O)c2ccccc21 | 1.73 µM (active)

Target: Estrogen receptor beta (Homo sapiens) (UniProt Q92731)
Sequence (Q92731 whole entry, looked up): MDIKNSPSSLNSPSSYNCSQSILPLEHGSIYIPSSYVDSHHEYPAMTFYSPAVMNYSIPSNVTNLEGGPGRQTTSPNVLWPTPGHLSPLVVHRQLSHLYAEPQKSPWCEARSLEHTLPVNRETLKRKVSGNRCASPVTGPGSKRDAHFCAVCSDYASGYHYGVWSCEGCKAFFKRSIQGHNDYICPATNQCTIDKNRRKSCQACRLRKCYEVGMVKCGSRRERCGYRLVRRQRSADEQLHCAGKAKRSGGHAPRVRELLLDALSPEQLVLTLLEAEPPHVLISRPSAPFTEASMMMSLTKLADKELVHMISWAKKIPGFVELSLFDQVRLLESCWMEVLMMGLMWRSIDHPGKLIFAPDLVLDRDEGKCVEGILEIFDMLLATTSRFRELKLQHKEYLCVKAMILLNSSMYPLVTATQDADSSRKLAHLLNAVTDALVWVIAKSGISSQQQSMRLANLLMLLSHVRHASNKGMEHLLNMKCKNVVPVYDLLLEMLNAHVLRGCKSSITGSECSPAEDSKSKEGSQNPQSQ
Assay: qHTS assay to identify small molecule agonists of the estrogen receptor beta (ER-beta) signaling pathway (AID 1259377; active = well fitted activation curve with a large enough effect in the signal ratio in the repeat runs, not every such curve was filed as active; the % refers to the signal ratio)
Settings: ER-beta-UAS-bla HEK293T, beta-lactamase FRET ratio, 16 h; series mostly up to 92.4 µM
Method in brief: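 Measured by fluorescence intensity from a B/G FRET beta-lactamase substrate (2 h, room temperature) in ER-beta-UAS-bla HEK293T cells treated with DMSO-dissolved compounds for 16 hr at 37C and 5% CO2.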

Structure (SMILES) | Potency
O=C1Nc2ccc(Cl)cc2C(c2ccccc2)=NC1O (stereo not given) | inactive
CCOP(=S)(OCC)SCn1c(=O)oc2cc(Cl)ccc21 | inactive
C[C@]12CC[C@H]3[C@@H](CCC4=CC(=O)CC[C@@H]43)[C@@H]1CC[C@@H]2O | 540 nM (active) and 4.22 µM (active)

Tested on: not listed separately
Assay: qHTS assay to identify small molecule agonists of the androgen receptor (AR) signaling pathway in the presence of an antagonist - cell viability counter screen (AID 1259379); note: nearly all actives have a fitted effect of over 25% in size
Settings: MDA-kb2 viability, CellTiter-Fluor, 16 h; series mostly up to 92.4 µM
Method in brief: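 Nilutamide-containing (3.0uM final) MDA-kb2 cultures, 3,000 cells/well, were treated with compounds across 15 concentrations. After 16 hr at 37C with no CO2, cell viability was determined by CellTiter-Fluor fluorescence in the luciferase assay wells.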

Structure (SMILES) | Potency
Nc1ccc([N+](=O)[O-])cc1N | 61.1 µM (active) and 30.6 µM (active)
N#CCCCCC#N | inactive
C[N+](C)(C)CC(=O)O | inactive
O=S(=O)(O)C(F)(F)C(F)(F)C(F)(F)C(F)(F)C(F)(F)C(F)(F)C(F)(F)C(F)(F)F | inactive
CC(C)(C#N)N=NC(C)(C)C#N | inactive
Cl | inactive
CCCCCCCCCC(CC)c1ccc(S(=O)(=O)O)cc1 (stereo not given) | inactive
O=[N+]([O-])c1ccc(Cl)c([N+](=O)[O-])c1 | 22 µM (active) and 21.7 µM (active)
Clc1ccc(C(Cl)(Cl)Cl)cc1 | inactive
CC(C)=CC1C(C(=O)OCN2C(=O)C3=C(CCCC3)C2=O)C1(C)C (stereo not given) | inactive
C[N+](C)(C)C | inactive
CCCCOCC1CO1 (stereo not given) | inactive
ClCC(Cl)CCl | inactive
CCCCOCCOC(C)=O | inactive
NN=C(N)N | inactive
COP(=S)(OC)Oc1ccc(S(=O)(=O)N(C)C)cc1 | inactive
CCC(=O)Nc1ccc(Cl)c(Cl)c1 | inactive
CCC[CH2][Sn]([Cl])([CH2]CCC)[CH2]CCC | 687 nM (active) and 1.54 µM (active)
[Cl-].[Cl-].[Cl-].[Fe+3] | inactive

Structure (SMILES) | Potency
ClC(Cl)=C(Cl)C(Cl)=C(Cl)Cl | inactive
CCCCC(C#N)(Cn1cncn1)c1ccc(Cl)cc1 (stereo not given) | inactive
CCOP(=S)(OCC)SCSC(C)(C)C | inactive
C[N+](C)(C)CC(=O)[O-] | inactive
O=NN(c1ccccc1)c1ccccc1 | inactive
O=C1Nc2ccc(Cl)cc2C(c2ccccc2)=NC1O (stereo not given) | inactive
CCOP(=S)(OCC)SCn1c(=O)oc2cc(Cl)ccc21 | inactive
CC1CC(=O)O1 (stereo not given) | inactive
CNC(=S)S | inactive
C[C@]12CC[C@H]3[C@@H](CCC4=CC(=O)CC[C@@H]43)[C@@H]1CC[C@@H]2O | inactive
c1ccc(C2CO2)cc1 (stereo not given) | inactive
CCC1(c2ccc(N)cc2)CCC(=O)NC1=O (stereo not given) | inactive
CC[n+]1c(-c2ccccc2)c2cc(N)ccc2c2ccc(N)cc21 | 24.2 µM (active) and 10.6 µM (active)
CCOP(=O)(O)OCC (tested in a mixture with another compound) | inactive and 27.1 µM (active)
O=C(O)c1nn(Cc2ccc(Cl)cc2Cl)c2ccccc12 | inactive
CC(C)(c1ccc(OCC2CO2)cc1)c1ccc(OCC2CO2)cc1 (stereo not given) | inactive
C[C@]12CCC(=O)C=C1CC[C@@H]1[C@@H]2CC[C@@]2(C)[C@H]1CC[C@]2(C)O | inactive
O=C1C(Cl)=C(Cl)C(=O)c2ccccc21 | 48.7 µM (active) and 54.5 µM (active)

Tested on: not listed separately
Assay: qHTS assay to identify small molecule agonists of the estrogen receptor beta (ER-beta) signaling pathway - cell viability counter screen (AID 1259380); note: nearly all actives have a fitted effect of over 30% in size
Settings: ER-beta-bla HEK293T viability, CellTiter-Glo luminescence, 16 h; series mostly up to 92.4 µM
Method in brief: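 Steps: plate ER-beta-UAS-bla HEK293T cells, rest 6 hr; add compounds in DMSO; incubate 16 hr at 37C, 5% CO2; add FRET substrate 2 hr; add CellTiter-Glo, wait 30 min at room temperature; read luminescence.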

Structure (SMILES) | Potency
Nc1ccc([N+](=O)[O-])cc1N | 21.7 µM (active) and inactive
N#CCCCCC#N | inactive
C[N+](C)(C)CC(=O)O | inactive
O=S(=O)(O)C(F)(F)C(F)(F)C(F)(F)C(F)(F)C(F)(F)C(F)(F)C(F)(F)C(F)(F)F | 51.9 µM (active) and 48.6 µM (active)
CC(C)(C#N)N=NC(C)(C)C#N | inactive
Cl | inactive
O=[N+]([O-])c1ccc(Cl)c([N+](=O)[O-])c1 | 27.7 µM (active) and 27.3 µM (active)
Clc1ccc(C(Cl)(Cl)Cl)cc1 | inactive
C[N+](C)(C)C | inactive
CCCCOCC1CO1 (stereo not given) | inactive
ClCC(Cl)CCl | inactive
CCCCOCCOC(C)=O | inactive
NN=C(N)N | inactive
COP(=S)(OC)Oc1ccc(S(=O)(=O)N(C)C)cc1 | inactive
CCC[CH2][Sn]([Cl])([CH2]CCC)[CH2]CCC | 1.22 µM (active) and 1.37 µM (active)
[Cl-].[Cl-].[Cl-].[Fe+3] | inactive
ClC(Cl)=C(Cl)C(Cl)=C(Cl)Cl | inactive

Structure (SMILES) | Potency
CCOP(=S)(OCC)SCSC(C)(C)C | inactive
C[N+](C)(C)CC(=O)[O-] | inactive
O=NN(c1ccccc1)c1ccccc1 | inactive
O=C1Nc2ccc(Cl)cc2C(c2ccccc2)=NC1O (stereo not given) | inactive
CCOP(=S)(OCC)SCn1c(=O)oc2cc(Cl)ccc21 | inactive
CC1CC(=O)O1 (stereo not given) | inactive
CNC(=S)S | inactive
C[C@]12CC[C@H]3[C@@H](CCC4=CC(=O)CC[C@@H]43)[C@@H]1CC[C@@H]2O | inactive
c1ccc(C2CO2)cc1 (stereo not given) | inactive
CCC1(c2ccc(N)cc2)CCC(=O)NC1=O (stereo not given) | inactive
CC(C)(c1ccccc1)c1ccc(O)c(C(C)(C)c2ccccc2)c1 | 21.5 µM (active) and 30.6 µM (active)
CC[n+]1c(-c2ccccc2)c2cc(N)ccc2c2ccc(N)cc21 | 1.53 µM (active) and 1.06 µM (active)
CCOP(=O)(O)OCC (tested in a mixture with another compound) | inactive and 48.2 µM (active)
O=C(O)c1nn(Cc2ccc(Cl)cc2Cl)c2ccccc12 | 27.1 µM (active) and 26.6 µM (active)
CC(C)(c1ccc(OCC2CO2)cc1)c1ccc(OCC2CO2)cc1 (stereo not given) | 61.9 µM (active)
C[C@]12CCC(=O)C=C1CC[C@@H]1[C@@H]2CC[C@@]2(C)[C@H]1CC[C@]2(C)O | inactive
O=C1C(Cl)=C(Cl)C(=O)c2ccccc21 | 27.4 µM (active) and 27.3 µM (active)
